# Assay results: PubChem BioAssay (Tox21)
# Values without a mark were called inactive. The source made the active and inactive calls. Calls come from the whole dose curve; as a rule, active = well fitted curve in the direction sought with a large enough effect in the repeat runs; inconclusive = weak or mixed curves; inactive = flat fitted curve, though single readings scatter.
# Test: qHTS assay to test for compound auto fluorescence at 535 nm (green) in HEK293 cells (AID 720680)
# Conditions: green autofluorescence 485/535 nm; series mostly up to 91.3 µM
# From the text: U.S. Tox21 Program National Center for Advancing Translational Sciences [NCATS] NIH Chemical Genomics Center [NCGC] U.S. Environmental Protection Agency [EPA] National Institutes of Environmental Health Sciences [NIEHS] National Toxicology Program [NTP] U.S. Food and Drug Administration [FDA] Tox21 Assay Overview: Compound auto fluorescence often interferes with screening of the compound library against various biological targets and signaling pathways. Some of these compounds may have fluorophoric properties. Such properties may interfere with the assay outputs resulting in false positives and/or negatives. To decrease such complications and ensure the compound activities are relevant in terms of biological response, the Tox21 10K compound library was screened for auto fluorescence. From the fluorophores used as reporter signals in our screening assays, the auto fluorescence equivalencies of compounds against three fluorophores have been evaluated: Triamterene, Fluorescein and Rose Bengal sodium for blue, green and red fluorescence, respectively. The fluorescence intensities were measured using Excitation/Emission wavelengths at 405/460nm, 485/535nm and 540/590nm for blue, green and red labels, respectively. This assay includes the green fluorescence data.
# Tox21 Assay Protocol Summary: 2,000 HEK293 cells in 5 uL of culture medium containing 10% dialyzed FBS per well were dispensed into black wall/clear bottom 1536-well plates using a Multidrop Combi Dispenser (Thermo Scientific). The assay plates were incubated for 4-5 hr at 37C to allow cell attachment to the well bottom, followed by the transfer of 23 nL compound or DMSO vehicle by a pintool work station (Kalypsys, San Diego, CA). After the assay plates were incubated overnight at 37C and 5% CO2, fluorescence intensities in the assay plates were measured by an Envision (PerkinElmer, Shelton, CT) plate reader using three labels for measuring blue, green and red fluorescence at […] 460, 535 and 590nm respectively.
# % is set by controls: 0 for no effect and ±100 for the full control effect.
Structure (SMILES),outcome,"fluorescence, % of fluorescein"
CC1=NN(c2cc(Cl)c(S(=O)(=O)O)cc2Cl)C(=O)C1N=Nc1ccc(S(=O)(=O)O)cc1 (stereo not given),inactive,
CCC(=O)c1ccc2c(c1)N(CCCN(C)C)c1ccccc1S2,inactive,
CCCCCCCCCCCCCCCCOP(=O)([O-])OCC[N+](C)(C)C,inactive,
CC(C)OC(C)C,inactive,
O=S(=O)(O)C(F)(F)F,inactive,
NC/C=C/C(=O)O,inactive,
Cc1ncc(CO)c(CN)c1O,inactive,
c1ccc(CN(CC2=NCCN2)c2ccccc2)cc1,inactive,
CCCCCCCCOC(=O)CCCCCCCCC(=O)OCCCCCCCC,inactive,
O=C1C=CC(=O)O1,inactive,
CC1=C(O)C(=O)OC1C (stereo not given),inactive,
Cc1ccc([N+](=O)[O-])c(N)c1,inactive,
Cc1ccc([N+](=O)[O-])cc1Cl,inactive,
CC(C)(C)c1ccc(OC(=O)c2ccccc2O)cc1,inactive,
C=O,inactive,
CCN[C@H]1CN(CCCOC)S(=O)(=O)c2sc(S(N)(=O)=O)cc21,,-0.0786% [at 18.6 µM]
C1CCOC1,inactive,
CC(C)c1ccccc1,inactive,
CCCCOc1cc(C(=O)NCCN(CC)CC)c2ccccc2n1,,0.0154% [at 18.6 µM]
CC(C)=CCC[C@](C)(O)[C@@H]1CC=C(C)CC1,inactive,

Structure (SMILES),outcome,"fluorescence, % of fluorescein"
O=C(C(Cl)Cl)N1CCOC12CCCCC2,inactive,
C[C@]12CCC(=O)C=C1CC[C@@H]1[C@@H]2CC[C@@]2(C)[C@H]1CC[C@]2(O)C(=O)CO,inactive,
Cc1c(-c2ccccc2)oc2c(C(=O)OCCN3CCCCC3)cccc2c1=O,,-0.0807% [at 18.6 µM]
OCCN(CCO)CCN(CCO)CCO,inactive,
CC1=C2[C@H](/C=C(\C)C(=O)O)CC[C@@H](C)[C@H]2CC1,inactive,
O=C(O)c1cccc(Cl)c1Cl,inactive,
O=C1Nc2ccc([N+](=O)[O-])cc2C1=O,inactive,
COC(=O)c1ccc(OC)cc1,inactive,
CCCCN1C[C@H](O)[C@@H](O)[C@H](O)[C@H]1CO,inactive,
CC1=CC(=O)CC(C)(C)C1=O,inactive,
CN1C(=O)CC(c2ccccc2)C1=O (stereo not given),inactive,
COc1ccccc1N1CCN(CCCNc2cc(=O)n(C)c(=O)n2C)CC1,inactive,
CC(C)(C)C1CCCCC1=O (stereo not given),inactive,
O=c1oc2c(O)c(O)cc3c(=O)oc4c(O)c(O)cc1c4c23,inactive,
CN1CCN(c2c(F)cc3c(=O)c(C(=O)O)cn(CCF)c3c2F)CC1,inactive,
O=[N+]([O-])c1nccn1CO[C@@H](CO)[C@H](O)CO,inactive,
Cc1ccc(C)c(N)c1,inactive,
Cc1cc(NS(=O)(=O)c2ccc(N)cc2)nc(C)n1,inactive,
COC(=O)C(C)O (stereo not given),inactive,
CCCc1c2oc(C(=O)O)cc(=O)c2cc2c(=O)cc(C(=O)O)n(CC)c12,inactive,
